# Vc quorum ag – quorum light induction in luxS cqsA deficient V. cholerae. 350,000 compounds, 0.16% hits. AID 588436. activation, % at 18.7 µM. V. cholerae BH1578 lux reporter, luminescence, 6 h; in the data active means activation mostly above about 9.7%, no sharp cut-off
# Sa ugtP lethal – compounds lethal to S. aureus RN4220 ugtP deletion mutant | OD600 growth, 16 h | AID 1259309 | growth inhibition, % (concentration not given with the values) | 330,000 compounds, 0.54% hits; in the data active means growth inhibition above about 68%;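 further: plate controls were untreated wells for no effect and antibiotic for full effect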
# RN4220 kill – S. aureus RN4220 growth inhibition. OD600, 16 h. 330,000 compounds, 0.33% hits. inhibition, % (no concentration beside the values); in the data active means inhibition above about 85%;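 further: plate controls were untreated cells for no effect and reference antibiotic for full effect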
# PfHsp40 yeast – rescue of PfHsp40-mediated yeast toxicity; S. cerevisiae expressing PfHsp40, growth rescue, ATP luminescence; growth rescue, % at 12.5 µM; 340,000 compounds, 0.68% hits; in the data active means growth rescue above about 28%, passing the limit was not always enough;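 further: yeast W303a lacking pdr1 and pdr3 grown in galactose medium; growth measured after three days at 30 °C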
# Mtb bLac sens – beta-lactam sensitization of Mtb H37Rv; M. tuberculosis H37Rv growth with meropenem, percent inhibition; inhibition, % at 25 µM; 330,000 compounds, 0.27% hits; call rule not given here;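 further: growth measured after seven days incubation then overnight dye step; 0% = bacteria only wells and 100% = bacteria with antibiotic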
# Starred values were filed as active, the others as inactive; i = inactive; · = not tested or not shown. Only some compounds are listed: those with a hit (about 1.2% of all), similar ones and a draw of the others.
SMILES,Vc quorum ag,Sa ugtP lethal,RN4220 kill,PfHsp40 yeast,Mtb bLac sens
COc1ccccc1C1CCN(C(=O)c2ccc(Cl)cc2)CC1,-6,3,10,199*,16
Cc1cccc(S(=O)(=O)Nc2cccc(-c3cn4ccsc4n3)c2)c1,i,85*,-2,1,-3
Cc1cccc(CSc2ncnc3c2cnn3Cc2ccccc2)c1,0,98*,-8,0,7
CC(C(=O)NCc1ccccc1)C1C[C@@]1(C)C(NC(=O)OCc1ccccc1)c1ccccc1 (stereo partly specified),·,-1,-8,·,·
CS(=O)(=O)c1ccc2nc(NC(=O)c3ccc(NS(=O)(=O)c4ccc(F)c(F)c4)cc3)sc2c1,i,12,3,-2,0
COc1cccc(-c2nnc(NC(=O)c3cccc(F)c3)o2)c1,0,98*,98*,-1,97
CCC1(CC)Cc2ccccc2-c2nc(-c3ccccc3)oc(=O)c21,32*,57,-3,-1,-1
Clc1ccccc1C(c1ccccc1)(c1ccccc1)n1ccnc1,i,46,26,173*,73
C=CCC1c2cccc(C(=O)O)c2C(=O)N1c1ccc(Cl)cc1 (stereo unspecified),i,3,8,133*,58
CC(=O)c1c(CC(=O)O)[nH]n(-c2nc3ccccc3s2)c1=O,-3,-5,5,-2,13
Cc1ccc(N(CC(=O)NN=Cc2ccco2)S(=O)(=O)c2ccccc2)cc1,·,2,8,·,·
COc1ccc(Oc2nc(-c3cccnc3)nc3ccccc23)cc1,i,-10,17,-1,48
Cc1ccc2c(c1)CC1(CN2C)C(=O)OC2(CCCCC2)OC1=O,17*,2,3,1,-3
COc1cccc(NC(=O)CN(C)C(=O)c2cccnc2Nc2cccc(C(F)(F)F)c2)c1,-2,-9,-14,299*,98
Cc1ccc(-c2nc(N)c3c(-c4ccc(C)cc4)nn(C(C)(C)C)c3n2)cc1,0,6,-2,-1,-14
Cc1ccccc1C(=O)NNC(=S)NC(=O)c1ccccc1,0,8,33,169*,97
COCCNC(=O)N1C2CCC1C(C(=O)OC)=C(c1ccc(-c3ccccc3)c(F)c1)C2 (stereo unspecified),·,-14,-5,·,·
COc1cc2c(cc1OC)C(=O)N1[C@H]3c4ccccc4OC[C@@H]3[C@H](c3ccccc3)[C@]1(C)C(=O)N2,-3,·,·,63*,97
O=C(c1ccc(NC(=S)Nc2ccc(Cl)c(Cl)c2)cc1)N1CCCC1,-1,100*,101*,0,75
O=[N+]([O-])c1ccc(Cl)c(C=Nn2c(COc3ccccc3)n[nH]c2=S)c1,·,-5,10,·,·
N/C(Cc1ccc(Cl)cc1Cl)=N\OC(=O)c1cccs1,-4,-11,-3,13,3
CCOC(=O)c1ccc(NC(=O)CC2NCCNC2=O)cc1 (stereo unspecified),i,1,8,1,-1
Cc1ccc(S(=O)(=O)N(C(=O)c2ccncc2)c2ccc(OC(=O)c3ccncc3)cc2)c(C)c1,0,1,5,2,6
COC(=O)C1=C(C)N(Cc2ccccc2)C(=O)NC1c1cccs1 (stereo unspecified),·,-2,5,·,·
CC(=O)NC1=NN(C(C)=O)C(c2ccccc2)S1 (stereo unspecified),-1,1,4,1,0
SMILES,Vc quorum ag,Sa ugtP lethal,RN4220 kill,PfHsp40 yeast,Mtb bLac sens
COCc1cc(C)nc(NN=Cc2ccc(-c3cc(C(=O)O)ccc3Cl)o2)c1C#N,·,5,5,·,·
CC(=NNc1ccc(Cl)cc1)c1cnnc(-c2ccccc2)n1,·,-7,2,·,·
COc1ccc(CN2CC(=O)N3C4c5ccc(OC)cc5OCC4C(c4ccccc4)[C@]3(C)C2=O)cc1 (stereo partly specified),·,15,3,·,·
CCSc1nnc(NC(=O)c2nc(-c3ccccc3)n(-c3ccccc3)n2)s1,i,7,18,126*,85
CC(=NNS(=O)(=O)c1ccc(C(C)(C)C)cc1)c1ccc2c(c1)OCO2,·,-21,-5,·,·
CCCCN1CCNCC1c1ccccc1 (stereo unspecified),·,-6,1,·,·
Cc1ncoc1C(=O)N1CCCC(C(=O)c2ccc(-c3ccccc3)c(F)c2)C1 (stereo unspecified),i,4,4,183*,2
C/C(C=NNC(=O)c1nnn(-c2nonc2N)c1CN(C)C)=C\c1ccco1,·,1,4,·,·
COc1ccccc1-c1ccc(SCc2ccc(C)cc2)nn1,0,1,55,26*,-3
